Source: PubChem
In the library only some 2.3% were active in any assay of this set; here they are far more common.
Coupling enz: coupling enzyme interference in Giardia aldolase counter-screen; 290,000 tested, 0.67% active; activity change, negative = inhibition, % at 58.2 µM, hits read low; AID 2472; coupling enzyme system counterscreen, AmpLite Red fluorescence; in the data active = activity change below about -30%; note: % is set by controls: 0 for no effect and ±100 for the full control effect
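Counterscreen of the coupled detection system alone, without aldolase: glyceraldehyde-3-phosphate coupling enzymes plus AmpLite Red readout. Compounds at 57.5 uM final, 10 min RT preincubation, 20 min RT reaction, fluorescence 525/598 nm.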
VDR inh: vitamin D3 receptor (human) inhibition; P11473; VDR-SRC2-3 peptide fluorescence polarization, 2 h; Potency, µM, without a hit: max response, negative = inhibition, usual class: inhibitors; 400,000 tested, 0.93% active; note: potency is the fitted concentration of half-maximal effect; % is set by controls: 0 for no effect and ±100 for the full control effect
Target sequence (P11473 whole entry, looked up): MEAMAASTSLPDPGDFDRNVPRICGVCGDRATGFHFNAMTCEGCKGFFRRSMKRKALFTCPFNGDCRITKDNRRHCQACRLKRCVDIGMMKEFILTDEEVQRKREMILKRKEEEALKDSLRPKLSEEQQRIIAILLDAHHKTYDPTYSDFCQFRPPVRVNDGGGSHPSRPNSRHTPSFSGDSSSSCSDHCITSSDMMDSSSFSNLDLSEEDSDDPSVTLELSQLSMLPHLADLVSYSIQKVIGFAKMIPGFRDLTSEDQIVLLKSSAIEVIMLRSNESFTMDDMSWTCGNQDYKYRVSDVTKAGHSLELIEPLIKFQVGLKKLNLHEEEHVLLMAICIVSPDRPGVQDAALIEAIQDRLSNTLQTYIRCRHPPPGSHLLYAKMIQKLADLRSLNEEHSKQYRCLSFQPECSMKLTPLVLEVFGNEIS
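Compounds are added to VDR with labelled SRC2-3 coactivator peptide and held 2 h at room temperature. Inhibition of the VDR–peptide interaction is then read as a change in fluorescence polarization.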
HTT cytoprotect: protects HTT-Q103 PC12 cells, measured by ATP | PC12 HTT-Q103 induced, cytoprotection, ATP luminescence, 40 h | Potency, µM (titrated, usually from 56.4 µM), inactives show cytoprotection (ATP increase), actives largely listed as activators | 230,000 tested, 0.14% active | AID 1471; note: potency is the fitted concentration of half-maximal effect; % of control where 0% means no effect; nearly all actives have a fitted effect of over 45% in size
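Stable PC12 Q103-GFP cells in serum-supplemented, phenol red-free DMEM; induction by tebufenozide at 100 nM final; compound dose series; cell viability quantified luminescently from ATP.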
JMJD2E inh: JMJD2E (human) inhibition; Potency, µM (titrated, usually from 57.1 µM), inactives show top-dose activity change, negative = inhibition, most hits filed as inhibitors; JMJD2E catalytic domain, FDH-coupled NADH fluorescence (FDH is formaldehyde dehydrogenase); 230,000 tested, 1.6% active; B2RXH2; AID 2147; active = well fitted inhibition curve with a large enough effect, not every such curve was filed as active; inconclusive = small, poorly fitted or top-dose-only effect, or another doubt; inactive = no such curve, though single readings can be large or run the other way;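 note: potency is the fitted concentration of half-maximal effect; 0% = wells with enzyme and -100% = buffer wells without enzyme; nearly all actives have a fitted effect of over 50% in size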
Target sequence (B2RXH2 1-337 limits assumed): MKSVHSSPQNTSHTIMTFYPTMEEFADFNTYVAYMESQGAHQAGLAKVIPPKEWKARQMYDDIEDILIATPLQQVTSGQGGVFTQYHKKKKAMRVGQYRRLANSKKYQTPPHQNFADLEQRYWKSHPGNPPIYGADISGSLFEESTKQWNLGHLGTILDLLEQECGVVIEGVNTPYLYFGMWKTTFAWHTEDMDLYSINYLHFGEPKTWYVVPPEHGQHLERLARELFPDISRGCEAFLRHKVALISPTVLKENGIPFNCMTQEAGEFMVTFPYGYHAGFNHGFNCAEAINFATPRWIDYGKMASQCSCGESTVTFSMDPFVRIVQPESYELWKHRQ
GoLoco inh red: RGS12 GoLoco-Gai1 interaction inhibition. Gai1:RGS12 GoLoco peptide FP, rhodamine, 10 min. Potency, µM (doses to about 61.6 µM), for the others: top-dose activity, negative = inhibition, usual class: inhibitors. 230,000 tested, 0.44% active. AID 880; active = well fitted inhibition curve with a large enough effect, not every such curve was filed as active; inactive = no such curve, though single readings can be large or run the other way; note: potency is the fitted concentration of half-maximal effect; % is set by controls: 0 for no effect and ±100 for the full control effect; nearly all actives have a fitted effect of over 30% in size
HttQ103 aggreg: inhibitors of mutant huntingtin aggregate formation in PC12 cells; PC12 HttQ103-GFP aggregates, Acumen cytometry, 40 h; Potency, µM (highest dose often 46.1 µM), for inactives: top-dose activity change, negative = inhibition, actives largely listed as inhibitors; 220,000 tested, 1.1% active; note: potency is the fitted concentration of half-maximal effect; % is set by controls: 0 for no effect and ±100 for the full control effect; nearly all actives have a fitted effect of over 60% in size
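Multiplexed with ATP-based cell death, this channel scores GFP aggregates in PC12 cells expressing inducible HTTex1-Q103-GFP. Induction used 100 nM tebufenozide; compounds were tested in concentration series.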
* marks the source's active call; other numbers are inactive results; ? = inconclusive; / = not tested or not shown; [ ] = remark or other dose. Unless noted, calls come from the whole dose curve; as a rule, active = well fitted curve in the direction sought with a large enough effect; inconclusive = small, poorly fitted or top-dose-only effect, or another doubt; inactive = no such curve, though single readings can be large; an effect the other way counts as inactive or inconclusive.

SMILES	Coupling enz	VDR inh	HTT cytoprotect	JMJD2E inh	GoLoco inh red	HttQ103 aggreg
CC(=O)NS(=O)(=O)c1ccc(NC(=O)c2ccccn2)cc1	1.1	-3.6%	/	-3.1%	8.5%	?
CC(OC(=O)C1CC(=O)N(Cc2ccco2)C1)C(=O)Nc1ccccc1[N+](=O)[O-] (centres undefined)	/	-10.4%	/	/	/	/
COc1cc([N+](=O)[O-])cc(/C=N/NC(=O)C(C)Nc2cccc3ccccc23)c1O (centres undefined)	-28.1	-3.8%	21.9%[10 µM]	4.47µM*	4.9%	12.6µM*
CC(C)(C)C(=O)C1C(=O)c2ccccc2C1=O	/	/	-51.6%	/	10µM*	/
CC1=C(C(=O)Nc2cccc(Cl)c2C)C2(CCCCCC2)OC1=O	/	4.0%	/	/	/	/
Cc1ccc(C(=O)N2CCN(S(=O)(=O)c3cc(Br)ccc3Br)CC2)o1	3.6	6.8%	/	/	/	/
O=C1OCC2OC(O)C(O)C(O)C2OC(=O)c2cc(O)c(O)c(O)c2-c2c(O)c(O)c3oc(=O)c4c(c(O)c(O)c5oc(=O)c2c3c54)-c2c1cc(O)c(O)c2O (centres undefined)	-14.6	/	2.9%[10 µM]	0.562µM*	-45.4%	-25.1%[9.22 µM]
COC(=O)c1[nH]c(=O)c2ccccc2c1O	-22.9	11.4%	/	?	8.8%	?
CCOc1cccc(C2C=C(c3ccc4c(c3)OCO4)NC(c3ccccc3F)N2)c1O (centres undefined)	/	-3.5%	/	/	/	/
C=CCOc1c(Br)cc(CNc2ccc(NC(=O)C(C)C)c(OC)c2)cc1OC	-44.8*	-9.2%	-18.2%	-4.9%	14.0%	?
COc1ccc2[nH]c3c(C)c4ccncc4c(C)c3c2c1	-10.2	4.0%	-89.9%[10 µM]	8.91µM*	15.1%	-39.5%[9.22 µM]
Cc1cccc(C)c1OCC(O)CNC(C)C (centres undefined)	-2.7	15.0%	-6.4%[10 µM]	-1.4%	-0.4%	24.9%
O=C(CNC(=O)C(c1ccccc1)c1ccccc1)N/N=C\c1cccc(O)c1	4.4	-1.3%	10.5%[10 µM]	2.3%	-3.6%	-5.3%[9.22 µM]
O=C(O)c1cc2ccccc2c(Cc2cc3ccccc3c(C(=O)O)c2O)c1O (tested in a mixture with another compound)	-0.3	14.1µM*	-1.8%[40.3 µM]	-6.5%[25.5 µM]	-4.9%[21.6 µM]	/
COC(=O)/C(=C/Nc1ccc(O)cc1)[N+](=O)[O-]	-35.7*	-2.8%	2.0%	?	-6.1%	-2.8%
CN(CC(=O)Nc1cccc(Cl)c1)S(=O)(=O)c1ccc2c(c1)n(C)c(=O)c(=O)n2C	/	79.4µM*	/	/	/	/
CN(C)CC(CCC(CN(C)C)C(=O)c1ccccc1)C(=O)c1ccccc1 (centres undefined)	-1.0	44.7µM*	?	-2.1%	0.7%	?
CCOC(=O)c1sc(NC(=O)CSc2n[nH]c(-c3ccncc3)n2)c(C#N)c1C	4.4	2.2%	-90.8%[10 µM]	?	23.5%	7.08µM*
CN1CCN(Cc2c(O)ccc3occ(C(=O)c4ccccc4)c23)CC1	-0.2	-4.0%	2.2%[10 µM]	4.4%	9.6%	-4.8%
CNC(=O)[C@@H]1O[C@@H](n2cnc3c(NCc4cccc(I)c4)ncnc32)[C@H](O)[C@@H]1O	/	/	-2.5%[1.9 µM]	/	/	/
CCSc1nnc2c(n1)OC(c1ccc(OC)cc1OC)N(C(C)=O)c1ccccc1-2 (centres undefined)	/	-20.1%	/	/	/	/
O=C(CNC(=O)C(c1ccccc1)c1ccccc1)N/N=C/c1ccc(O)cc1O	2.8	0.4%	-19.9%[10 µM]	20µM*	4.3%	-27.0%[9.22 µM]
CCOC(=O)c1sc(NC(=O)c2cc(-c3ccc(C)cc3)nc3ccccc23)c(C#N)c1C	4.6	79.4µM*	-70.4%	-9.1%	-1.7%	10µM*
CC(C)(C)N=C1C([N+](=O)[O-])=CC=C2C1=NC1(CCCCC1)N2O	-46.0*	-3.8%	-10.4%[10 µM]	-5.8%	-4.2%	-17.5%
CCCc1sc(N2CCCC(C(N)=O)C2)nc1-c1ccccc1 (centres undefined)	0.5	79.4µM*	/	8.0%	-4.7%	0.6%
SMILES	Coupling enz	VDR inh	HTT cytoprotect	JMJD2E inh	GoLoco inh red	HttQ103 aggreg
NC(=O)C1CCN(C2=C(Cl)C(=O)c3ccccc3C2=O)CC1	-50.7*	?	5.0%	7.2%	-41.1%	5.3%
COc1cc2ccnc(Cc3cccc(OC)c3OC)c2cc1OC	-2.0	-13.7%	11.1%[10 µM]	-20.5%	3.5%	-15.5%[9.22 µM]
COc1ccc(-c2cc3nc(C4CCN(C(=O)OC(C)(C)C)CC4)c(C(=O)Nc4cc(Cl)cc(Cl)c4)cn3n2)cc1	/	-6.5%	/	/	/	/
C[C@@H]1C[C@@]2(C)Oc3ccccc3[C@H]3OC[C@]1(COC(=O)Nc1ccccc1)[C@@H](C)[C@@H]32	/	/	-10.6%	/	/	/
COc1ccc(C(=O)NC(=S)N(Cc2ccccc2)Cc2ccccc2)cc1	6.1	-12.0%	11.8%	0.2%	7.6%	10µM*
C#CCn1cnc2c(cnn2-c2ccc(F)cc2)c1=O	/	3.7%	/	/	/	/
CN(Cc1cnccn1)Cc1nc(Cc2ccccc2Cl)no1	-2.0	5.1%	-10.8%[10 µM]	-6.1%	-15.4%	-9.7%[9.22 µM]
O=C(Nc1ccc2nc3n(c(=O)c2c1)CCCC3)c1cccc([N+](=O)[O-])c1	1.5	-21.1%	2.8%[10 µM]	3.6%	9.3%	1.2%
CC12CCC(C(N)C1=O)C2(C)C (centres undefined)	/	6.1%	/	/	/	/
CCn1c(C(=O)N2CCC(C(=O)NCCc3ccc(C)cc3)CC2)cc2sccc21	/	-7.8%	/	/	/	/
Cc1ccsc1C(=O)OCc1nc2ccccc2c(=O)[nH]1	-34.6*	-7.6%	8.6%	-11.6%	-0.2%	2.9%
COc1ccc(NC(=O)c2cccc(N3CCCS3(=O)=O)c2)cc1OC	/	-1.0%	/	/	/	/
CCCC(=O)NCc1ccc2c(c1)cc(C)n2C	-19.2	-7.3%	-10.0%	?	-0.5%	-1.2%
CC(=O)CC[N+](C)(C)C	/	3.8%	/	/	/	/
O=C(C=Cc1ccc2c(c1)OCO2)c1ccccc1	/	39.8µM*	/	/	/	/
O=C(O)c1ccc2c(c1)C1C=CCC1C(c1ccncc1)N2 (centres undefined)	-30.9*	18.6%	17.9%[10 µM]	14.1µM*	-14.2%	-27.4%[9.22 µM]
CCCCn1c(SCC(=O)NCc2ccco2)nc2c(sc3ccccc32)c1=O	-0.6	-0.4%	-5.2%	7.08µM*	2.5%	8.5%[1.84 µM]
CCc1ccc(C(=O)c2cncc(Br)c2)cc1	3.0	2.6%	4.7%	3.6%	4.2%	20µM*
CC1CCCC(CC(N)=O)CC1 (centres undefined)	/	7.9%	/	/	/	/
COc1ccc(NC(=O)CSc2ccc3c4c(cccc24)C(=O)c2ccccc2-3)cc1	1.8	-3.0%	-20.9%	-0.4%	19.3%	?
CCC(=O)OCCNc1cc(SCCC(=O)OC)c2nonc2c1[N+](=O)[O-]	-18.2	?	1.7%[10 µM]	-10.7%	-10.6%	?
Cc1ccc(S(=O)(=O)N2CCN(CC(=O)N/N=C\c3ccc(O)c(O)c3)CC2)cc1	-6.2	-0.5%	2.6%[10 µM]	15.8µM*	-11.2%	24.0%[9.22 µM]
